Source: PubChem BioAssay
Hits are enriched below; roughly 6% of the tested compounds scored in any of these assays.
DRD3 antagonist – qHTS of D3 Dopamine Receptor Antagonist: qHTS; max response, negative = inhibition, %; AID 652054, 2013; hit rate 2.5% among 360,000; D3R cells, DiscoveRx beta-arrestin luminescence, antagonist mode; stronger effect = lower value; D(3) dopamine receptor (Homo sapiens), P35462; in the data active means max response below about -50%; inconclusive means no clear call, values can overlap the other calls
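Cells expressing the human receptor were seeded at 1500 cells/well, incubated overnight at 37 degrees C in 5% CO2, then exposed to library compounds with dopamine controls for 90 minutes at 37 degrees C before luminescent detection.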
D3 ag – qHTS of D3 Dopamine Receptor Agonist: qHTS; D3R DiscoveRx beta-arrestin cells, luminescence, 90 min; hit rate 0.58% among 410,000; max activation, %; in the data active means max activation above about 30%
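Agonist mode: compounds and dopamine controls were applied to plated cells for 90 min at 37 degrees C after an overnight attachment at 1500 cells/well. Luminescent read-out followed 30 - 60 minutes at room temperature with DiscoveRx detection reagent.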
D1 antag – Antagonist of Human D 1 Dopamine Receptor: qHTS. D(1A) dopamine receptor (Homo sapiens), P21728. HEK293 TREx D1 cells, calcium flux, dopamine EC80; stronger effect = lower value. activity change, negative = inhibition, % at 10 µM. hit rate 3.2% among 360,000; in the data active means activity change below about -30%
Target sequence (P21728 whole entry, looked up): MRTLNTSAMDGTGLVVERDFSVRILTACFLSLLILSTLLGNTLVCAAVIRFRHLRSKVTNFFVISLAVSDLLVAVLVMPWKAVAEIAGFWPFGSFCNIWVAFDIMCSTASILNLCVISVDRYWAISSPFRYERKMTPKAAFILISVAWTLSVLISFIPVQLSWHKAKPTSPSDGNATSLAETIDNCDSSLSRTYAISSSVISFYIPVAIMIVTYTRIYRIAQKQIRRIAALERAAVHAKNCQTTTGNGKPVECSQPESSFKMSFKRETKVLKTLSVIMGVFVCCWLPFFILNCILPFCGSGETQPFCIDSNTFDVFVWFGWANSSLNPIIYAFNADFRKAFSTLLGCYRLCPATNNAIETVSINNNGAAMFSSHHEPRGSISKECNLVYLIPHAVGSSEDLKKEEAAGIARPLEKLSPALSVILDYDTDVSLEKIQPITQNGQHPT
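After overnight tetracycline induction at 30 C, force-coupled D1 HEK293 cells took up a no-wash calcium dye at room temperature. Compounds were added and monitored 180 s, and the response to EC80 dopamine was then recorded.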
D1 agonist – Allosteric Agonists of the Human D1 Dopamine Receptor: qHTS; activation, % at 2 µM; AID 504660, 2011; HEK293 T-REx D1 cells, calcium flux, agonist mode; hit rate 1% among 360,000; D(1A) dopamine receptor (Homo sapiens), P21728; in the data active means activation above about 30%
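Tetracycline-induced HEK293 TREx D1 cells, force-coupled to calcium signalling, were dye-loaded with a no-wash calcium kit. Compound was pin-added after a 10 s baseline. Fluorescence was read kinetically at 1 cycle/s for 180 s, with calcium rises flagged as agonism.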
D1 potentiator – Potentiators of Human D1 Dopamine Receptor: qHTS; potentiation, % at 10 µM; HEK293 TREx D1 cells, calcium flux, dopamine EC20 potentiation; D(1A) dopamine receptor (Homo sapiens), P21728; hit rate 0.036% among 360,000; in the data active means potentiation above about 30%
Numbers stand for hits; – = inactive; ? = inconclusive; · = no result given; ! = not active in a repeat.

SMILES | DRD3 antagonist | D3 ag | D1 antag | D1 agonist | D1 potentiator
O=C(NCCOc1ccccc1)c1ccccc1Cl | – | – | – | – | –
COc1ccccc1NC(=O)c1sc2nc(C)c(C(=O)Nc3ccc(C)cc3C)c(-c3ccco3)c2c1N | · | – | – | – | –
CCN1CCN(Cc2ccc(NC(=O)c3cc(NC(=O)C(=O)c4c[nH]c5ccccc45)cc(OC)c3)cc2C(F)(F)F)CC1 | -54 | – | – | – | –
Cc1cc2c(s1)c1cnn(Cc3cccc(Cn4ncc5c6sc(C)cc6n(C)c5c4=O)c3F)c(=O)c1n2C | · | · | – | – | –
COc1ccc(/C=C(\NC(=O)c2ccccc2)C(=O)NCc2ccco2)cc1 | – | – | -31 | – | –
Cc1cccc(C)c1OCc1nnc(SCC(=O)NCc2ccccc2)o1 | – | 38.4 | – | – | –
Cc1ccc(Nc2nc(Cl)c(C=O)s2)cc1Cl | – | – | – | – | –
CSCCC(NC(=O)c1ccc(Cl)cc1Cl)C(=O)N(C)Cc1nc2ccccc2c(=O)[nH]1 (stereo not drawn) | -51 | – | – | – | –
CCC(C)Nc1nc(Cl)nc(N(C#N)CN2C(=O)c3ccccc3S2(=O)=O)n1 (stereo not drawn) | -70.9 | – | – | – | –
COc1cc(-c2cc3nc(NCc4ccco4)ccn3n2)cc(OC)c1OC | -75 | – | · | · | ·
COc1ccccc1NC(=O)c1c(C)cc(C)nc1SCC(=O)Nc1ccc(C)cc1 | · | – | – | – | –
CCOc1cc(CNCC(C)C)cc(Cl)c1OCc1ccccc1 | – | – | – | 47.3 | –
Cc1oc(-c2ccc(C(=O)Nc3cccc(C(F)(F)F)c3)cc2)nc1CSc1ccccc1 | · | – | – | – | –
COC(=O)c1ccccc1NC(=O)Cn1cc(S(=O)(=O)Cc2ccccc2F)c2ccccc21 | · | – | – | – | –
Cc1ccc(C)c(CN2C(=O)c3ccccc3S(=O)c3ccc(C(=O)N4CCN(c5cccc(Cl)c5)CC4)cc32)c1 (stereo not drawn) | · | – | – | – | –
OC(COc1c(F)cc(Br)cc1F)CN1CCc2ccccc2C1 (stereo not drawn) | -111 | – | – | – | –
c1ccc2c(OCCCCN3CCCC3)cccc2c1 | ? | – | – | – | –
CC(C)CN(C[C@@H](O)[C@H](Cc1ccccc1)NC(=O)O[C@H]1CO[C@H]2OCC[C@H]21)S(=O)(=O)c1ccc(N)cc1 | · | – | · | · | ·
COc1ccc(C)cc1NC(=O)CSc1nc2scc(C)c2c(=O)[nH]1 | – | – | -31 | – | –
OC(COc1c(Br)cc(Br)cc1Br)CN1CCOCC1 (stereo not drawn) | – | – | – | – | –
CC(NC(=O)c1sc2ncccc2c1-n1cccc1)c1ccccc1 (stereo not drawn) | · | – | – | – | –
O=C(OCc1ccccc1)N1CCc2ccccc21 | – | – | – | – | –
O=C(NCc1nnc(-c2cc3ccccc3[nH]2)s1)c1ccccc1 | · | · | – | – | –
COCCNC(=O)c1ccc2c(c1)N(Cc1ccc(C(F)(F)F)cc1)C(=O)c1ccccc1S2 | · | – | – | – | –
CCc1ccccc1NC(=O)c1nnn(-c2ccc(F)cc2)c1C | · | – | – | – | –
SMILES | DRD3 antagonist | D3 ag | D1 antag | D1 agonist | D1 potentiator
O=C(c1cccs1)N1CCCc2cc(NS(=O)(=O)c3ccc(Br)cc3)ccc21 | · | – | -39.9 | – | –
CC1CCCN(CCOCCSc2ccccc2)C1 (stereo not drawn) | -73 | – | – | – | –
NC(=O)c1cc2ccc(O)cc2oc1=NCc1ccccc1 | – | – | – | 150 | –
Cc1cccc2cc(C#N)c(NCc3ccccc3)nc12 | – | – | – | – | –
Cc1ccc(C(=O)OCCN2CCN(c3ncc(C(F)(F)F)cc3Cl)CC2)cc1 | -83 | – | – | – | –
COc1ccc(NS(=O)(=O)c2cccc(C(=O)NCC(c3ccco3)N3CCCCC3)c2)cc1 (stereo not drawn) | – | – | – | – | –
CCC(C)[C@H](NC(=O)Nc1ccc(S(N)(=O)=O)cc1)C(=O)O (stereo partly drawn) | – | – | – | – | –
CSc1ncc2c(n1)-c1ccccc1N(Cc1ccccc1C)S2(=O)=O | · | – | – | – | –
Cc1noc(Cn2c(=O)c3cc4c(cc3n(CC(=O)Nc3cccc(Cl)c3)c2=O)OCO4)n1 | · | – | – | – | –
CC(=O)c1cccc(NC(=O)CSCc2ccccc2)c1 | -79 | – | – | – | –
OC(COCc1ccccc1)CN1CCCC1 (stereo not drawn) | – | – | – | – | –
c1ccc(Nc2nc(N3CCOCC3)nc(N3CCOCC3)n2)cc1 | ? | – | – | – | –
COc1ccccc1NC(=O)c1cc2ccc(O)cc2o/c1=N\O | -75 | – | – | – | –
O=S(=O)(c1cccc(NC(=S)N2CCN(c3cccc(Cl)c3)CC2)c1)C(F)F | – | – | – | – | –
COc1ccc(NC(=O)c2cc(S(=O)(=O)N3CCCCC3)cn2C)cc1Cl | · | 49 | – | – | –
CN1CCN(C(=O)c2ccc(CS(=O)Cc3ccc(Cl)cc3)o2)CC1 (stereo not drawn) | – | – | -34 | – | –
CC(=O)c1ccc(NC(=S)N(CCCN(C)C)Cc2ccccc2)cc1 | – | – | – | – | –
CCCC(CCC)C(N)=O | · | 58 | · | · | ·
N=c1oc2ccc(Br)cc2cc1C(=O)NCc1ccccc1 | – | – | – | – | –
NCCCC[C@@H]1NC(=O)[C@H](CCC(=O)O)NC(=O)c2cc([N+](=O)[O-])cc(I)c2SC[C@@H](C(=O)NCC(N)=O)NC1=O | – | – | -44 | – | –
CC(C)C[C@H]1C(=O)N2CCC[C@H]2[C@]2(O)O[C@](NC(=O)[C@@H]3C=C4c5cccc6[nH]c(Br)c(c56)CC4N(C)C3)(C(C)C)C(=O)N12 (stereo partly drawn) | – | – | -42 | – | –
CCOc1ccc(NC(=O)CN2C(=O)COc3ccc(S(=O)(=O)Nc4ccccc4)cc32)cc1 | · | – | – | – | –
N#Cc1ccsc1NC(=O)c1cccc([N+](=O)[O-])c1 | ? | – | – | – | –
Cc1ccc(NC(=S)NNC(=O)c2c(Cl)c(C)nn2C)cc1 | – | – | – | – | –
CCN(CC)c1ccc(S(=O)(=O)N2CCOCC2)cc1NC(=O)CN1C(=O)NC2(CCCC2)C1=O | – | – | – | – | –
SMILES | DRD3 antagonist | D3 ag | D1 antag | D1 agonist | D1 potentiator
CC(=O)c1cc(C#N)c(N2CCN(c3ccccc3)CC2)nc1C | – | – | -43 | – | –
O=C(NCc1ccc(Cl)cc1)c1cccc(S(=O)(=O)N2CCCC2)c1 | – | – | -40 | – | –
CC(Sc1ncnc2sc(-c3ccccc3)cc12)C(=O)N1CCNC1=O (stereo not drawn) | – | – | -41 | – | –
Clc1cccc(N2CCN(CCCN3CCN(c4ccccc4)CC3)CC2)c1 | -79 | – | · | · | ·
CCOC(=O)c1ccc(NC(=O)CC(C)n2nc(C)cc2C)cc1 (stereo not drawn) | · | – | – | – | –
CCCC(=O)Nc1ccc(C(=O)/C=C/c2ccc(SC)cc2)cc1 | – | – | -47.7 | – | –
O=C(c1ccccc1)c1ccc(OCC(O)CNCc2ccc(F)cc2)cc1 (stereo not drawn) | – | – | – | 51.6 | –
COc1ccc(CN2CCCC(N3CCN(c4ccc(OC)cc4)CC3)C2)cc1 (stereo not drawn) | -58 | – | – | – | –
